Measured values reported in PubChem BioAssay (NCI).
Compounds without any hit were thinned out: in the full panel of roughly 79,000, 15% have a hit. Unmarked numbers belong to inactive results. The source made the active and inactive calls. Rule as the data show it: active = growth inhibition above about 70%; inactive = the rest.

Tests used:
[1] = NCI Yeast Anticancer Drug Screen. Data for the rad52 strain (AID 147);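 also: 0% = growth of vehicle-treated control cultures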; details: S. cerevisiae rad52 mutant growth inhibition, stronger effect = higher value
Procedure, shortened: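 Yeast strain carrying a DNA damage repair alteration was exposed to test compounds. Growth inhibition was measured relative to vehicle-treated controls.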

[2] = NCI Yeast Anticancer Drug Screen. Data for the wt1 strain (AID 149);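 also: 0% = growth of vehicle-treated wt1 cultures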; details: S. cerevisiae wt1 strain (SPY 50644) growth inhibition, stronger effect = higher value
Procedure, shortened: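 wt1 strain grown with compound or vehicle; inhibition taken from the growth difference.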

[3] = NCI Yeast Anticancer Drug Screen. Data for the rad50EPP+ strain (AID 151);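 also: 0% = growth of vehicle-treated control cultures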; details: S. cerevisiae rad50 mutant strain, stronger effect = higher value
Procedure, shortened: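 Yeast strain carrying rad50 alteration (rad50EPP+) exposed to compounds; growth inhibition measured relative to vehicle-treated controls.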

[4] = NCI Yeast Anticancer Drug Screen. Data for the mgt1 strain (AID 153); details: S. cerevisiae mgt1 mutant growth inhibition, stronger effect = higher value
Procedure, shortened: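 Yeast mgt1 strain (DNA repair/cell-cycle alteration panel) exposed to compounds; growth inhibition measured relative to vehicle-treated controls.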

[5] = NCI Yeast Anticancer Drug Screen. Data for the rad50 strain (AID 155);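 also: 0% = growth of vehicle-only cultures of the same strain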; details: S. cerevisiae rad50 strain growth inhibition, stronger effect = higher value
Procedure, shortened: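 DNA repair mutant yeast, compound exposure, growth read-out; inhibition is taken relative to vehicle.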

[6] = NCI Yeast Anticancer Drug Screen. Data for the mec2-1 strain (AID 157); details: S. cerevisiae mec2-1 strain, stronger effect = higher value
Procedure, shortened: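 mec2-1 yeast strain, carrying an alteration in DNA damage repair or cell cycle control, was exposed to compounds; growth inhibition was measured relative to vehicle-treated controls.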

[7] = NCI Yeast Anticancer Drug Screen. Data for the rad14 strain (AID 159);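 also: 0% = growth of vehicle-treated control cultures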; details: S. cerevisiae rad14 strain growth inhibition, stronger effect = higher value
Procedure, shortened: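 DNA repair-defective yeast, compound-exposed; % growth inhibition derived by comparison with vehicle-treated controls.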

[8] = NCI Yeast Anticancer Drug Screen. Data for the sgs1 mgt1 strain (AID 161);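 also: 0% = growth of cultures given vehicle only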; details: S. cerevisiae sgs1 mgt1 strain, stronger effect = higher value
Procedure, shortened: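 Percent growth inhibition was derived by comparing compound-exposed mutant yeast with vehicle-exposed cultures. The strain carries alterations in DNA damage repair.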

[9] = NCI Yeast Anticancer Drug Screen. Data for the CLN2oe strain (AID 163);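 also: 0% = growth of vehicle-only control cultures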; details: S. cerevisiae CLN2oe strain, stronger effect = higher value
Procedure, shortened: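 Yeast cells carrying a defined cell-cycle control alteration were exposed to test compounds. Growth inhibition was scored against vehicle-treated control cultures.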

[10] = NCI Yeast Anticancer Drug Screen. Data for the cln2 rad14 strain (AID 165);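 also: 0% = growth equal to vehicle treated cultures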; details: S. cerevisiae cln2 rad14 strain, stronger effect = higher value
Procedure, shortened: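 Yeast carrying cln2 and rad14 alterations (cell cycle control and DNA damage repair) were exposed to compounds. Growth inhibition was measured against vehicle-treated controls.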

[11] = NCI Yeast Anticancer Drug Screen. Data for the bub3 strain (AID 167); details: S. cerevisiae bub3 mutant strain, stronger effect = higher value
Procedure, shortened: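 In this screen, a yeast mutant lacking normal mitotic checkpoint function is challenged with compound. Relative growth versus vehicle gives the inhibition value.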

[12] = NCI Yeast Anticancer Drug Screen. Data for the wt2 strain (AID 169);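 also: 0% = growth of vehicle-treated yeast cultures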; details: S. cerevisiae wt2 strain growth inhibition, stronger effect = higher value
Procedure, shortened: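 Yeast cells were exposed to test compounds, and growth inhibition was measured relative to vehicle-treated controls.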

[13] = NCI Yeast Anticancer Drug Screen. Data for the mlh1 strain (AID 171);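 also: 0% = growth of vehicle-treated control cultures of the same strain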; details: S. cerevisiae mlh1 strain growth inhibition, stronger effect = higher value
Procedure, shortened: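 Yeast carrying a defined genetic alteration in DNA damage repair or cell cycle control were exposed to test compounds. Growth inhibition was measured relative to vehicle-treated controls.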

[14] = NCI Yeast Anticancer Drug Screen. Data for the mlh1 rad18 strain (AID 175); details: S. cerevisiae mlh1 rad18 strain growth inhibition, stronger effect = higher value
Procedure, shortened: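 Growth inhibition of the yeast strain was measured after compound exposure and expressed relative to vehicle-treated controls. The strain carries defined defects in DNA damage repair.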

[15] = NCI Yeast Anticancer Drug Screen. Data for the rad18 strain (AID 177); details: S. cerevisiae rad18 mutant growth inhibition, stronger effect = higher value
Procedure, shortened: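 Yeast carrying a defined DNA damage repair alteration were exposed to compounds. Growth inhibition was expressed relative to vehicle-treated controls.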

[16] = at 5.0 µM (retest, dose inferred, filed as 0.5)
[17] = at 50.0 µM (retest, dose inferred, filed as 5.0)

CNC(=O)OCc1c(COC(=O)NC)c2n(c1C)-c1ccc(OC)cc1CCC2
growth inhibition ([1]; at 1.2 µM): -18%
growth inhibition ([1]; at 3.7 µM): -24%
growth inhibition ([1]; at 11.0 µM): -20%
growth inhibition ([1]; at 33.0 µM): 96% (active)
growth inhibition ([1]; at 100.0 µM): 99% (active)
growth inhibition ([2]; at 1.2 µM): -45%
growth inhibition ([2]; at 3.7 µM): -53%
growth inhibition ([2]; at 11.0 µM): -57%
growth inhibition ([2]; at 33.0 µM): 96% (active)
growth inhibition ([2]; at 100.0 µM): 100% (active)
growth inhibition ([3]; at 1.2 µM): -6%
growth inhibition ([3]; at 3.7 µM): -7%
growth inhibition ([3]; at 11.0 µM): -8%
growth inhibition ([3]; at 33.0 µM): 6%
growth inhibition ([3]; at 100.0 µM): 15%
growth inhibition ([4]; at 1.2 µM): -32%
growth inhibition ([4]; at 3.7 µM): -35%
growth inhibition ([4]; at 11.0 µM): -34%
growth inhibition ([4]; at 33.0 µM): 98% (active)
growth inhibition ([4]; at 100.0 µM): 99% (active)
growth inhibition ([5]; at 1.2 µM): -35%
growth inhibition ([5]; at 3.7 µM): -38%
growth inhibition [5, 16]: 25%
growth inhibition ([5]; at 11.0 µM): -43%
growth inhibition ([5]; at 33.0 µM): 95% (active)
growth inhibition [5, 17]: 99% (active)
growth inhibition ([5]; at 50.0 µM): 85.7% (active)
growth inhibition ([5]; at 100.0 µM): 99% (active)
growth inhibition ([6]; at 1.2 µM): -61%
growth inhibition ([6]; at 3.7 µM): -29%
growth inhibition [6, 16]: 2%
growth inhibition ([6]; at 11.0 µM): -52%
growth inhibition ([6]; at 33.0 µM): 95% (active)
growth inhibition [6, 17]: 99% (active)
growth inhibition ([6]; at 50.0 µM): 89.1% (active)
growth inhibition ([6]; at 100.0 µM): 99% (active)
growth inhibition ([7]; at 1.2 µM): -36%
growth inhibition ([7]; at 3.7 µM): -16%
growth inhibition ([7]; at 11.0 µM): -23%
growth inhibition ([7]; at 33.0 µM): 98% (active)
growth inhibition ([7]; at 100.0 µM): 100% (active)
growth inhibition [8, 16]: 17%
growth inhibition [8, 17]: 99% (active)
growth inhibition ([8]; at 50.0 µM): 90% (active)
growth inhibition ([9]; at 1.2 µM): -12%
growth inhibition ([9]; at 3.7 µM): -16%
growth inhibition ([9]; at 11.0 µM): -5%
growth inhibition ([9]; at 33.0 µM): 87% (active)
growth inhibition ([9]; at 100.0 µM): 100% (active)
growth inhibition [10, 16]: 45%
growth inhibition [10, 17]: 98% (active)
growth inhibition ([10]; at 50.0 µM): 88.2% (active)
growth inhibition ([11]; at 1.2 µM): -16%
growth inhibition ([11]; at 3.7 µM): -26%
growth inhibition [11, 16]: 45%
growth inhibition ([11]; at 11.0 µM): -30%
growth inhibition ([11]; at 33.0 µM): 97% (active)
growth inhibition [11, 17]: 100% (active)
growth inhibition ([11]; at 50.0 µM): 87.2% (active)
growth inhibition ([11]; at 100.0 µM): 99% (active)
growth inhibition ([12]; at 1.2 µM): 8%
growth inhibition ([12]; at 3.7 µM): 9%
growth inhibition ([12]; at 11.0 µM): -7%
growth inhibition ([12]; at 33.0 µM): 66%
growth inhibition ([12]; at 100.0 µM): 98% (active)
growth inhibition ([13]; at 1.2 µM): -42%
growth inhibition ([13]; at 3.7 µM): -31%
growth inhibition ([13]; at 11.0 µM): -47%
growth inhibition ([13]; at 33.0 µM): 98% (active)
growth inhibition ([13]; at 100.0 µM): 99% (active)
growth inhibition [14, 16]: 17%
growth inhibition [14, 17]: 98% (active)
growth inhibition ([14]; at 50.0 µM): 86.9% (active)
growth inhibition ([15]; at 1.2 µM): -45%
growth inhibition ([15]; at 3.7 µM): -43%
growth inhibition ([15]; at 11.0 µM): -48%
growth inhibition ([15]; at 33.0 µM): 96% (active)
growth inhibition ([15]; at 100.0 µM): 98% (active)
